Results published in PubChem BioAssay (EPA / NIEHS).
“And” between values parts separate entries of the source, which are not always exact repeats. Equal entries are not always repeated. Some compounds were tested as several samples or in several runs, with calls that do not always agree. The source made the active and inactive calls. How the source made its calls: active means hit-call score of the fitted dose curve at least 0.9, where 1 is the maximum; inactive means score below 0.9.

Columns and labels:
[1] = APR_HepG2_CellLoss_72hr: Apredica 72-hour HepG2 Assay for Cell Loss (AID 2282915); conditions: high-content imaging
In short: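 HepG2 cells exposed 72 h to compound at 0.39–200 uM (10 concentrations, duplicate) in 0.5% DMSO. Fixed with 3.7% formaldehyde and Hoechst 33342-stained. Imaged at 20x; nuclear count gives cell number, fitted bidirectionally versus DMSO.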

[2] = APR_HepG2_P-H2AX_72hr: Apredica 72-hour HepG2 Assay for H2AX Phosphorylation (AID 2282916); conditions: imaging, actives raise or lower the signal;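 further: phospho-histone H2A.x immunostain intensity per cell marking DNA damage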
In short: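 HepG2; cpd 0.39–200 uM ×10 conc, duplicates; 0.5% DMSO; 72 hr. Fix 3.7% formaldehyde 30 min RT, 0.5% Triton X-100 10 min. Anti-phospho-H2A.x 1:200 + Hoechst 2 ug/mL, 60 min RT; ArrayScan imaging.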

[3] = APR_HepG2_MitoMembPot_72hr: Apredica 72-hour HepG2 Assay for Mitochondrial Membrane Potential (AID 2282917); conditions: imaging, actives raise or lower the signal
In short: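 HepG2 cells dosed 72 hr with compound at 0.39–200 uM in duplicate, 0.5% v/v DMSO final. Mitochondria stained with 250 nM MitoTracker Red CMXRos for 30 min before formaldehyde fixation, imaged by high-content fluorescence; bidirectional fit versus DMSO.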

[4] = APR_HepG2_MitoticArrest_72hr: Apredica 72-hour HepG2 Assay for Mitotic Arrest (AID 2282918); conditions: high-content imaging, actives raise or lower the signal
In short: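 High-content imaging of fixed human HepG2 cells after 72 h compound exposure (0.39–200 uM, duplicates, 0.5% DMSO); mitotic arrest scored from phospho-histone H3 and nuclear Hoechst staining relative to DMSO.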

[5] = APR_HepG2_MicrotubuleCSK_72hr: Apredica 72-hour HepG2 Assay for Microtubule CSK Stabilty (AID 2282919); conditions: HepG2 microtubule cytoskeleton, high-content imaging, actives raise or lower the signal
In short: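 HepG2 cells were exposed 72 hr to compound at 0.39–200 uM in duplicate (0.5% DMSO final), then fixed and permeabilized. Alpha-tubulin immunofluorescence was imaged by high-content microscopy, with bidirectional fitting against DMSO and taxol as positive control.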

[6] = APR_HepG2_StressKinase_72hr: Apredica 72-hour HepG2 Assay for Stress Kinase (AID 2282921); conditions: HepG2 stress kinase (phospho-c-Jun) imaging, actives raise or lower the signal
In short: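 Dose 0.39–200 uM (10 pts, duplicate), 0.5% DMSO; 72 h; fix 3.7% formaldehyde 30 min RT; Triton permeabilize; anti-phospho-c-Jun/Cy3 + Hoechst 60 min RT; image 20x; fit gain/loss vs DMSO.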

[7] = APR_HepG2_StressKinase_24hr: Apredica 24-hour HepG2 Assay for Stress Kinase (AID 2282922); conditions: HepG2 stress kinase (phospho-c-Jun) imaging, actives raise or lower the signal
In short: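 HepG2 cells exposed 24 h to 0.39–200 uM compound in duplicate (0.5% v/v DMSO final). Cells fixed in 3.7% formaldehyde, permeabilized and immunostained for phospho-c-Jun; read by high-content fluorescence imaging, fitted bidirectionally against DMSO.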

[8] = APR_HepG2_MitoMass_72hr: Apredica 72-hour HepG2 Assay for Mitochondrial Mass (AID 2282924); conditions: high-content imaging, actives raise or lower the signal;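 further: MitoTracker Red CMXRos stain intensity per cell imaged as mitochondrial mass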
In short: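 HepG2 cells dosed 72 hr at 0.39–200 uM (0.5% DMSO), in duplicate. MitoTracker Red CMXRos 250 nM loaded 30 min before formaldehyde fixation; high-content fluorescence imaging, bidirectional fit versus DMSO.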

[9] = APR_HepG2_P-H2AX_24hr: Apredica 24-hour HepG2 Assay for H2AX Phosphorylation (AID 2282920); conditions: high-content imaging, actives raise or lower the signal
In short: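 High-content imaging of phospho-histone H2A.x immunofluorescence, nuclei counterstained with Hoechst 33342, in fixed HepG2 cells. Compounds ran 0.39–200 uM in duplicate for 24 h, final DMSO 0.5%. Signal change fitted both directions against DMSO.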

[10] = APR_HepG2_p53Act_72hr: Apredica 72-hour HepG2 Assay for p53 Activation (AID 2282923); conditions: high-content imaging, actives raise or lower the signal;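 further: average cellular p53 protein immunofluorescence intensity in HepG2 cells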
In short: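 10-pt conc. 0.39–200 uM, duplicate, 0.5% DMSO; 72 hr exposure; 3.7% formaldehyde fix, 0.5% Triton perm; sheep anti-p53/Cy5 + Hoechst; ArrayScan 20x, 6 images/well; gain/loss fit vs DMSO.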

SMILES	AC50 [1]	outcome [1]	AC50 [2]	outcome [2]	outcome [3]	AC50 [4]	outcome [4]	outcome [5]	AC50 [6]	outcome [6]	AC50 [7]	outcome [7]	AC50 [8]	outcome [8]	AC50 [5]	outcome [9]	outcome [10]	AC50 [10]	AC50 [9]	AC50 [3]
CCCN(CCC)c1c([N+](=O)[O-])cc(S(N)(=O)=O)cc1[N+](=O)[O-]	38.6 µM (active) and 39.2 µM (active) and 46.7 µM (active)	inactive	128 µM (active) and 34.6 µM (active)	inactive	inactive	34 µM (active) and 82.3 µM (active)	inactive	inactive	54.4 µM (active)	inactive	116 µM (active)	inactive	94.8 µM (active)	inactive	–	–	–	–	–	–
CC(C)(C)c1ccc(CSc2cnn(C(C)(C)C)c(=O)c2Cl)cc1	8.33 µM (active)	–	–	inactive	inactive	–	inactive	–	–	inactive	–	inactive	–	inactive	7.56 µM (active)	inactive	inactive	–	–	–
Oc1ccccc1-c1ccccc1	–	inactive	–	inactive	inactive	–	inactive	inactive	–	inactive	–	inactive	–	inactive	–	inactive	inactive	–	–	–
COP(=S)(OC)Oc1nc(Cl)c(Cl)cc1Cl	151 µM (active)	–	–	inactive	inactive	–	inactive	inactive	–	inactive	–	inactive	–	inactive	–	–	inactive	–	–	–
C=CCC1=C(C)C(OC(=O)C2C(C=C(C)C)C2(C)C)CC1=O (centres undefined)	57.1 µM (active) [middle of 4 runs]	–	53.8 µM (active) and 47.5 µM (active)	inactive	inactive	43.6 µM (active) and 50 µM (active) and 46 µM (active)	inactive	inactive	60.6 µM (active) and 52.5 µM (active)	inactive	32.4 µM (active)	inactive	66.4 µM (active)	inactive	–	–	inactive	117 µM (active)	–	–
N#Cc1nn(-c2c(Cl)cc(C(F)(F)F)cc2Cl)c(N)c1S(=O)C(F)(F)F (centres undefined)	63.1 µM (active)	–	34.9 µM (active)	–	inactive	–	inactive	–	105 µM (active)	–	–	inactive	–	inactive	179 µM (active)	–	inactive	–	107 µM (active)	–
CNC(=O)ON=CC(C)(C)SC	–	inactive	–	inactive	inactive	–	inactive	inactive	–	inactive	–	inactive	–	inactive	–	–	inactive	–	–	–
CCCC1COC(Cn2cncn2)(c2ccc(Cl)cc2Cl)O1 (centres undefined)	76 µM (active)	–	–	inactive	inactive	–	inactive	–	–	inactive	–	inactive	–	inactive	77.7 µM (active)	inactive	inactive	–	–	–
CCON=C(CC)C1=C(O)CC(c2c(C)cc(C)cc2C)CC1=O (centres undefined)	–	inactive	–	inactive	inactive	–	inactive	inactive	–	inactive	–	inactive	–	inactive	–	inactive	inactive	–	–	–
CCNc1nc(Cl)nc(NC(C)C)n1	–	inactive	–	inactive	inactive	–	inactive	inactive	–	inactive	–	inactive	–	inactive	–	inactive	inactive	–	–	–
COP(N)(=O)SC (centres undefined)	–	inactive	–	inactive	inactive	–	inactive	inactive	–	inactive	–	inactive	–	inactive	–	inactive	inactive	–	–	–
COC(=O)C(C)Oc1ccc(Oc2ccc(Cl)cc2Cl)cc1 (centres undefined)	–	inactive	–	inactive	inactive	–	inactive	inactive	–	inactive	–	inactive	–	inactive	–	inactive	inactive	–	–	–
CC(C)C1(C)N=C(c2nc3ccccc3cc2C(=O)O)NC1=O (centres undefined)	–	inactive	–	inactive	inactive	–	inactive	inactive	–	inactive	–	inactive	–	inactive	–	inactive	inactive	–	–	–
CCOP(=S)(OCC)SCn1c(=O)oc2cc(Cl)ccc21	61.4 µM (active)	–	–	inactive	inactive	–	inactive	–	–	inactive	–	inactive	–	inactive	99.8 µM (active)	inactive	inactive	–	–	–
COC(=O)c1ccccc1C(=O)OC	–	inactive	–	inactive	inactive	–	inactive	inactive	–	inactive	–	inactive	–	inactive	–	–	inactive	–	–	–
CON(C)C(=O)Nc1ccc(Cl)c(Cl)c1	–	inactive	–	inactive	–	–	inactive	inactive	–	inactive	–	inactive	67 µM (active)	–	–	–	inactive	–	–	23.1 µM (active)
COc1nc(NC(C)C)nc(NC(C)C)n1	–	inactive	–	inactive	inactive	–	inactive	inactive	–	inactive	–	inactive	–	inactive	–	inactive	inactive	–	–	–
C=CC1(C)OC(=O)N(c2cc(Cl)cc(Cl)c2)C1=O (centres undefined)	–	inactive	–	inactive	inactive	–	inactive	inactive	–	inactive	–	inactive	–	inactive	–	inactive	inactive	–	–	–
CCOC(=O)C(Cl)Cc1cc(-n2nc(C)n(C(F)F)c2=O)c(F)cc1Cl (centres undefined)	–	inactive	–	inactive	inactive	–	inactive	inactive	–	inactive	–	inactive	–	inactive	–	inactive	inactive	–	–	–
COC(=O)C=C(C)OP(=O)(OC)OC	–	inactive	–	inactive	inactive	–	inactive	inactive	–	inactive	–	inactive	–	inactive	–	inactive	inactive	–	–	–
CS/C(C)=N/OC(=O)N(C)SN(C)C(=O)O/N=C(\C)SC	–	inactive	–	inactive	inactive	–	inactive	inactive	–	inactive	–	inactive	–	inactive	–	inactive	inactive	–	–	–
CCCCC(CC)COC(=O)c1ccccc1C(=O)OCC(CC)CCCC (centres undefined)	–	inactive	–	inactive	inactive	–	inactive	inactive	–	inactive	–	inactive	–	inactive	–	–	inactive	–	–	–
CCCCNC(=O)OCC#CI	1.45 µM (active) and 7.9 µM (active)	–	–	inactive	inactive	9.07 µM (active)	inactive	inactive	–	inactive	–	inactive	5.54 µM (active)	inactive	18 µM (active)	–	inactive	–	–	–
COc1nc(C)nc(NC(=O)NS(=O)(=O)c2ccccc2Cl)n1	–	inactive	–	inactive	inactive	–	inactive	inactive	–	inactive	–	inactive	–	inactive	–	–	inactive	–	–	–
COc1nc(C)nc(NC(=O)NS(=O)(=O)c2ccccc2CCC(F)(F)F)n1	–	inactive	–	inactive	inactive	–	inactive	inactive	–	inactive	–	inactive	–	inactive	–	–	inactive	–	–	–
